Screening data (PubChem BioAssay)
In the library only some 9.2% were active in any assay of this set; here they are far more common.
ELG1 genotoxic – induces genotoxicity in HEK293T cells with luciferase-tagged ELG1. 1.3% of 330,000 active. HEK293T ELG1-luciferase reporter, luminescence, 16 h. AID 504466. Potency, µM (doses to about 46 µM), without a hit: at the top dose activity change, positive = activation, actives largely listed as activators; note: % of control where 0% means no effect; nearly all actives have a fitted effect of over 60% in size
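Reporter readout depends on ELG1 protein level, which increases with genetic stress. After 16 hr compound exposure at 37 °C, luciferase activity was quantified using ONE-Glo.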
SMN2 splice up – enhancers of SMN2 splice variant expression | HEK293 SMN2-luciferase splicing reporter, luminescence, 30-36 h | Potency, µM (top dose mostly 46.1 µM), for the others: at the top dose activity change, positive = activation, usual class: activators | 2.8% of 210,000 active; note: % of control where 0% means no effect; nearly all actives have a fitted effect of over 55% in size
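HEK293 cells carry an SMN2 […]–luciferase reporter in which exon 7 inclusion puts luciferase in frame. Cells were plated 10-12 h before compound addition, then incubated 30-36 h at 37C. ONE-Glo luminescence was read; sodium butyrate at 4.5 mM final served as control.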
Rab9 promoter act – Rab9 promoter activation. Huh7 Rab9 promoter-luciferase reporter, luminescence, 24 h. Potency, µM (top dose mostly 9.22 µM), inactives show at the top dose activation, negative = inhibition, hits mostly activators. 2.8% of 320,000 active. AID 485297; note: % of control where 0% means no effect; nearly all actives have a fitted effect of over 60% in size
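Cell-based reporter: Huh7 stable for Rab9 promoter-driven luciferase, plated in reduced-serum medium with 10% FBS at 1500 cells/well, compound-treated 24 h at 37 °C, luminescence read after 10 min reagent.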
NPC1 prom act – NPC1 promoter activation. Huh7 NPC1 promoter luciferase reporter, 24 h. Potency, µM (highest dose often 9.22 µM), for inactives: at the top dose activation, actives largely listed as activators. 2.4% of 320,000 active. AID 485313; note: % of control where 0% means no effect; nearly all actives have a fitted effect of over 60% in size
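Compounds in DMSO were transferred onto Huh7 NPC1-luciferase reporter cells pre-incubated 2 h; after 24 h at 37 °C, Amplite reagent was dispensed and luminescence recorded 10 min later.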
ELG1 repair inh – ELG1-dependent DNA repair inhibition; HEK293T ELG1-luciferase reporter, luminescence, 16 h; DNA damage induced by 5-fluorouridine; Potency, µM (top dose mostly 46.1 µM), for inactives: top-dose activity change, negative = inhibition, actives largely listed as inhibitors; 2.3% of 330,000 active; note: % is set by controls: 0 for no effect and ±100 for the full control effect; nearly all actives have a fitted effect of over 55% in size
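Quantitative HTS, concentration-response format. 2,000 cells/well co-treated with 5-fluorouridine and compound, 16 hr in 5% CO2 at 37 °C; ONE-Glo luminescence read after 30 min.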
FLuc counter – inhibits or activates purified firefly luciferase, miR-21 counter-screen; purified FLuc, Km substrates, luminescence inhibition; Potency, µM (doses to about 57.5 µM), for inactives: at the highest dose activity change, negative = inhibition, usual class: inhibitors; 6.9% of 360,000 active; AID 588342;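 note: plate controls were vehicle for no effect and reference inhibitor for full effect; nearly all actives have a fitted effect of over 55% in size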
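Biochemical qHTS of compounds, final roughly 60 µM downward over six points, against 10 nM purified firefly luciferase using Km concentrations of substrates (10 uM D-luciferin, 10 uM ATP) in Tris acetate pH 7.5 buffer; luminescence output.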
ELG1 FLuc counter – luciferase inhibition in cell-free luciferin readout for ELG1 hits; shares compounds with ELG1 repair inh; cell-free firefly luciferase luminescence counter-screen, ViewLux; Potency, µM (top dose mostly 46.1 µM), for the others: top-dose activity change, negative = inhibition, usual class: inhibitors; 3% of 350 active; AID 624247; note: % is set by controls: 0 for no effect and ±100 for the full control effect
ELG1 Luc conf – confirmation of human ELG1-dependent DNA repair inhibitors; shares compounds with ELG1 repair inh; HEK293T ELG1-luciferase levels, luminescence; cells co-treated with 5-fluorouridine; Potency, µM (highest dose often 46.1 µM), for the others: top-dose activity change, negative = inhibition, hits mostly inhibitors; 68% of 670 active; note: % is set by controls: 0 for no effect and ±100 for the full control effect; nearly all actives have a fitted effect of over 55% in size
ELG1 MMS Luc – inhibits ELG1-dependent repair under MMS stimulation in HEK293T cells. HEK293T luciferase-tagged ELG1 level, MMS stimulated. 53% of 670 active. shares compounds with ELG1 repair inh. Potency, µM (top dose mostly 46.1 µM), without a hit: at the top dose activity change, negative = inhibition, actives largely listed as inhibitors; note: % is set by controls: 0 for no effect and ±100 for the full control effect; nearly all actives have a fitted effect of over 60% in size
ELG1 5FU viab – confirmation of ELG1 repair inhibitors: viability with 5FU. shares compounds with ELG1 repair inh. Potency, µM (doses to about 46.1 µM), inactives show top-dose activity change, negative = viability loss, most hits filed as cytotoxic. AID 624250. 670 tested, under 10 active. cell viability with 5-FU, ELG1-dependent repair;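 note: ELG1-luc HEK293T cells cotreated with 5-fluorouridine at 10 µM final; viability measured 16 h after compound addition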
ELG1 MMS viab – confirmation of ELG1 repair inhibitors: viability with MMS; AID 624251; shares compounds with ELG1 repair inh; Potency, µM (doses to about 46.1 µM), for inactives: at the highest dose activity change, negative = viability loss, hits mostly cytotoxic; 33% of 670 active; Cell viability with MMS, ELG1-dependent DNA repair;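 note: ELG1-luc HEK293T cells co-treated with 10 µM MMS; viability read 16 h after compound addition; % is set by controls: 0 for no effect and ±100 for the full control effect; nearly all actives have a fitted effect of over 60% in size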
ELG1 unstim viab – unstimulated viability counter-screen for ELG1 repair hits; shares compounds with ELG1 repair inh; cell viability counter-screen, unstimulated, luminescence; Potency, µM (series often up to 45.9 µM), for inactives: at the top dose activity change, negative = loss of viability, most hits filed as cytotoxic; 8% of 900 active;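 note: compound exposure lasted 16 hours before reading; % is set by controls: 0 for no effect and ±100 for the full control effect; nearly all actives have a fitted effect of over 55% in size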
FLuc enzyme – inhibits purified firefly luciferase, counter-screen for ELG1 hits; shares compounds with ELG1 repair inh; purified firefly luciferase, luminescence counter-screen; Potency, µM (top dose mostly 57.5 µM), for the others: at the highest dose activity, negative = inhibition, actives largely listed as inhibitors; 10% of 350 active; AID 624253; note: % is set by controls: 0 for no effect and ±100 for the full control effect
Starred values were filed as active, the others as inactive; ? = inconclusive; . = no result shown; [ ] = dose if it differs, or a comment. Calls come from the whole dose curve; as a rule, active = well fitted curve in the direction sought with a large enough effect; inconclusive = small, poorly fitted or top-dose-only effect, or another doubt; inactive = no such curve, though single readings can be large; an effect the other way counts as inactive or inconclusive. Potency is the fitted concentration of half-maximal effect.

SMILES | ELG1 genotoxic | SMN2 splice up | Rab9 promoter act | NPC1 prom act | ELG1 repair inh | FLuc counter | ELG1 FLuc counter | ELG1 Luc conf | ELG1 MMS Luc | ELG1 5FU viab | ELG1 MMS viab | ELG1 unstim viab | FLuc enzyme
O=C(Nc1ccc(F)cc1)C1CCC(CNc2c(N3CCCCC3)c(=O)c2=O)CC1 (configuration not stated) | -3% | . | 0% | -2% | 0% | 5% | 73% | ? | 7% | 5% | -4% | -11% | -10%
CCC(C)NC(=O)c1oc2ccc(S(=O)(=O)N3CCC4(CC3)OCCO4)cc2c1C (configuration not stated) | -18% | . | -1% | 1% | -25% | 0% | -9% | 16µM* | ? | 4% | -4% | -20% | -2%
C(=C\c1ccc2ccccc2n1)/c1ccc2ccccc2n1 | . | . | . | . | . | . | 39% | . | . | . | . | 3% | 0.29µM*
Cc1nc(N)nc(N)c1/C=C/C(C)(C)c1ccc(Cl)cc1 | -17% | -53% | -26% | -11% | 0.23µM* | 4% | ? | 7.9µM* | 14µM* | ? | ? | 0.056µM* | 6%
COc1cccc(CNC(=O)CCC2CCCN(Cc3cc4ccccc4o3)C2)c1 (configuration not stated) | -9% | -39% | -3% | -2% | ? | 2% | . | . | . | . | . | . | .
CCN(CC)CCNC(=O)CCn1c(=O)c2cccn2c2cccnc21 | . | . | . | . | . | 2% | . | . | . | . | . | . | .
COc1ccc2c(CNCc3ccco3)c(C(=O)O)n(Cc3ccc(F)cc3Cl)c2c1 | . | . | . | . | . | 7% | . | . | . | . | . | . | .
CN(CCNC(=O)c1ccc(CS(=O)(=O)c2c(Cl)cccc2Cl)o1)CCc1ccccc1 | -3% | . | 2% | 0% | ? | 3% | . | . | . | . | . | . | .
Cc1cc(C(=O)COC(=O)c2cccnc2Cl)c(C)n1C | ? | . | . | . | ? | . | -8% | . | . | . | . | ? | 0.26µM*
O=C(Cn1cc(S(=O)(=O)Cc2ccccc2Cl)c2ccccc21)Nc1cccc(C(F)(F)F)c1 | . | . | . | . | . | -5% | . | . | . | . | . | . | .
COc1ccc(C2CC(c3ccncc3)=NN2c2ccc(S(N)(=O)=O)cc2)cc1 (configuration not stated) | 21µM* | . | . | . | ? | . | . | . | . | . | . | ? | .
